# The supplement of paper PMC10037445
# Over roughly 2,900 compounds, “NF-kB SEAP reporter activity, fold change vs agonist alone” has its median near 0.99; the highest 2% begin near 2.6. Only a selection was taken, and the highest values are over-represented in it overall.
# How the values were obtained:
# RAW-Dual [1] = assay: NF-kB SEAP reporter activity, fold change vs agonist alone; higher = enhanced NF-kB activity
# In short: (§1)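 Reporter activity is given as fold change relative to agonist-alone wells. To measure it, 50 nL of library stock was pin-tooled onto RAW-Dual macrophages (50,000 cells/well, DMEM, 384-well plates), a PRR agonist followed 1 h later, and cells stayed at 37 °C, 5% CO2. Twenty hours on, supernatant was assayed for IRF (QuantiLuc luminescence) and NF-κB (QuantiBlue, 620 nm absorbance), and wells under 70% of agonist-control IncuCyte confluency in both mask sets were marked cytotoxic.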
# RAW-Dual [2] = assay: NF-kB SEAP reporter activity, fold change vs agonist alone; cytotoxicity flag (confluency mask): not cytotoxic; higher = enhanced NF-kB activity
# In short: as §1
# RAW-Dual [3] = assay: NF-kB SEAP reporter activity, fold change vs agonist alone; cytotoxicity flag (confluency mask): cytotoxic (confluency <70% of control); higher = enhanced NF-kB activity
# In short: as §1
# [4] = library stock concentration (final ~1000-fold dilution): 10 mM, cytotoxicity flag (confluency mask): not cytotoxic, agonist: Imiquimod (TLR7) […]
# [5] = library stock concentration (final ~1000-fold dilution): 10 mM, cytotoxicity flag (confluency mask): not cytotoxic, agonist: MPLA (TLR4) […]
# [6] = agonist: ODN 1826 (TLR9) 0.5 ug/mL
# [7] = agonist: Pam2CSK4 (TLR2/6) 0.1 ug/mL
# [8] = agonist: Pam3CSK4 (TLR2/1) 0.1 ug/mL
# [9] = library stock concentration (final ~1000-fold dilution): 10 mM, cytotoxicity flag (confluency mask): cytotoxic (confluency <70% of control), agonist: Imiquimod (TLR7) […]
# [10] = library stock concentration (final ~1000-fold dilution): 10 mM, cytotoxicity flag (confluency mask): cytotoxic (confluency <70% of control), agonist: MPLA (TLR4) […]
# [11] = library stock concentration (final ~1000-fold dilution): 2 mM, cytotoxicity flag (confluency mask): not cytotoxic, agonist: Imiquimod (TLR7) […]
# [12] = library stock concentration (final ~1000-fold dilution): 2 mM, cytotoxicity flag (confluency mask): not cytotoxic, agonist: MPLA (TLR4) […]
smiles,measurement,setting,value
O=C(O)c1ccc(CSc2nc(-c3ccccc3)cc(N3CCN(c4ccccc4Cl)CC3)n2)cc1,NF-kB SEAP reporter activity,RAW-Dual [1]; [4],0.515
same,NF-kB SEAP reporter activity,RAW-Dual [1]; [5],0.868
O=C(O)c1ccc(CSc2nc(-c3ccccc3)cc(N3CCN(c4ccccc4Cl)CC3)n2)cc1 (library stock concentration (final ~1000-fold dilution): 10 mM),NF-kB SEAP reporter activity,RAW-Dual [2]; agonist: LPS (TLR4) 0.1 ug/mL,0.736
same,NF-kB SEAP reporter activity,RAW-Dual [2]; [6],0.584
same,NF-kB SEAP reporter activity,RAW-Dual [2]; [7],0.248
same,NF-kB SEAP reporter activity,RAW-Dual [2]; [8],0.392
CC(C)CC(NC(=O)CNC(=O)c1cc(Cl)ccc1Cl)B1OC(=O)CC(CC(=O)O)(C(=O)O)O1 (stereo not drawn) (library stock concentration (final ~1000-fold dilution): 10 mM),NF-kB SEAP reporter activity,RAW-Dual [2]; agonist: LPS (TLR4) 0.1 ug/mL,0.585
same,NF-kB SEAP reporter activity,RAW-Dual [2]; [6],0.938
same,NF-kB SEAP reporter activity,RAW-Dual [2]; [7],0.905
same,NF-kB SEAP reporter activity,RAW-Dual [2]; [8],0.999
CC(C)CC(NC(=O)CNC(=O)c1cc(Cl)ccc1Cl)B1OC(=O)CC(CC(=O)O)(C(=O)O)O1 (stereo not drawn),NF-kB SEAP reporter activity,RAW-Dual [1]; [4],0.956
same,NF-kB SEAP reporter activity,RAW-Dual [1]; [5],0.913
O=c1nc(N2CCOCC2)oc2c(-c3cccc4c3sc3ccccc34)cccc12 (library stock concentration (final ~1000-fold dilution): 10 mM),NF-kB SEAP reporter activity,RAW-Dual [2]; agonist: LPS (TLR4) 0.1 ug/mL,3.45
same,NF-kB SEAP reporter activity,RAW-Dual [2]; [6],1.08
same,NF-kB SEAP reporter activity,RAW-Dual [2]; [7],0.718
same,NF-kB SEAP reporter activity,RAW-Dual [2]; [8],1.38
O=c1cc(N2CCOCC2)oc2c(-c3ccccc3)cccc12,NF-kB SEAP reporter activity,RAW-Dual [1]; [9],1.07
same,NF-kB SEAP reporter activity,RAW-Dual [1]; [10],1.63
O=c1cc(N2CCOCC2)oc2c1ccc1ccccc12 (library stock concentration (final ~1000-fold dilution): 2 mM),NF-kB SEAP reporter activity,RAW-Dual [2]; agonist: LPS (TLR4) 0.1 ug/mL,1.12
same,NF-kB SEAP reporter activity,RAW-Dual [2]; [6],1
same,NF-kB SEAP reporter activity,RAW-Dual [2]; [7],0.982
same,NF-kB SEAP reporter activity,RAW-Dual [2]; [8],1.07
O=c1cc(N2CCOCC2)oc2c(-c3cccc4c3sc3ccccc34)cccc12 (library stock concentration (final ~1000-fold dilution): 2 mM),NF-kB SEAP reporter activity,RAW-Dual [2]; agonist: LPS (TLR4) 0.1 ug/mL,5.39
same,NF-kB SEAP reporter activity,RAW-Dual [2]; [6],1.43
same,NF-kB SEAP reporter activity,RAW-Dual [2]; [7],1.05
same,NF-kB SEAP reporter activity,RAW-Dual [2]; [8],2.43
O=c1cc(N2CCOCC2)oc2c(-c3cccc4c3sc3ccccc34)cccc12,NF-kB SEAP reporter activity,RAW-Dual [1]; [11],1.46
same,NF-kB SEAP reporter activity,RAW-Dual [1]; [12],2.31
O=c1cc(N2CCOCC2)oc2c(-c3ccccc3)cccc12 (library stock concentration (final ~1000-fold dilution): 10 mM),NF-kB SEAP reporter activity,RAW-Dual [3]; agonist: LPS (TLR4) 0.1 ug/mL,1.81
same,NF-kB SEAP reporter activity,RAW-Dual [3]; [6],1.34
same,NF-kB SEAP reporter activity,RAW-Dual [3]; [7],0.984
same,NF-kB SEAP reporter activity,RAW-Dual [3]; [8],1.19
O=c1cc(N2CCOCC2)oc2c1ccc1ccccc12,NF-kB SEAP reporter activity,RAW-Dual [1]; [11],1.04
same,NF-kB SEAP reporter activity,RAW-Dual [1]; [12],0.989
O=c1nc(N2CCOCC2)oc2c(-c3cccc4c3sc3ccccc34)cccc12,NF-kB SEAP reporter activity,RAW-Dual [1]; [4],1.1
same,NF-kB SEAP reporter activity,RAW-Dual [1]; [5],1.85
CC(=O)N1CCCC1C(=O)NC(Cc1c[nH]cn1)C(=O)NC(CO)C(=O)NC(CS)C(=O)NC(CC(N)=O)C(N)=O (stereo not drawn),NF-kB SEAP reporter activity,"RAW-Dual [1]; library stock concentration (final ~1000-fold dilution): 10 mM water, cytotoxicity flag (confluency mask): not cytotoxic, agonist: Imiquimod (TLR7) […]",0.979
same,NF-kB SEAP reporter activity,"RAW-Dual [1]; library stock concentration (final ~1000-fold dilution): 10 mM water, cytotoxicity flag (confluency mask): not cytotoxic, agonist: MPLA (TLR4) […]",1.06
CC(=O)N1CCCC1C(=O)NC(Cc1c[nH]cn1)C(=O)NC(CO)C(=O)NC(CS)C(=O)NC(CC(N)=O)C(N)=O (stereo not drawn) (library stock concentration (final ~1000-fold dilution): 10 mM water),NF-kB SEAP reporter activity,RAW-Dual [2]; agonist: LPS (TLR4) 0.1 ug/mL,1.15
same,NF-kB SEAP reporter activity,RAW-Dual [2]; [6],1.22
same,NF-kB SEAP reporter activity,RAW-Dual [2]; [7],1.19
same,NF-kB SEAP reporter activity,RAW-Dual [2]; [8],1.02
CC(C)COc1ccc(CNC(=O)N(Cc2ccc(F)cc2)C2CCN(C)CC2)cc1.CC(C)COc1ccc(CNC(=O)N(Cc2ccc(F)cc2)C2CCN(C)CC2)cc1.O=C(O)C(O)C(O)C(=O)O,NF-kB SEAP reporter activity,RAW-Dual [1]; [9],0.496
same,NF-kB SEAP reporter activity,RAW-Dual [1]; [10],1.23
CC(C)COc1ccc(CNC(=O)N(Cc2ccc(F)cc2)C2CCN(C)CC2)cc1.CC(C)COc1ccc(CNC(=O)N(Cc2ccc(F)cc2)C2CCN(C)CC2)cc1.O=C(O)C(O)C(O)C(=O)O (library stock concentration (final ~1000-fold dilution): 10 mM),NF-kB SEAP reporter activity,RAW-Dual [3]; agonist: LPS (TLR4) 0.1 ug/mL,0.205
same,NF-kB SEAP reporter activity,RAW-Dual [3]; [6],0.239
same,NF-kB SEAP reporter activity,RAW-Dual [3]; [7],0.0981
same,NF-kB SEAP reporter activity,RAW-Dual [3]; [8],0.143
